Screening results (PubChem)
Most compounds without a hit are left out; they make up all but 6.8% or so of the library.
DPM-DC inhibit: inhibitors of Streptococcus pneumoniae diphosphomevalonate decarboxylase. purified DPM-DC, PK/LDH coupled NADH fluorescence. calls only at 10 µM. actives 0.49% (n = 65,000). AID 556;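 active = the 320 compounds with the highest percent inhibition in the single-dose primary screen, excluding strongly autofluorescent ones, cut at about 32% in these data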;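 also: kinetic rate of NADH fluorescence loss reporting ADP formed by the decarboxylase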
NADH coupling: blocks coupling enzymes of NAD/NADH assays; coupled PK/LDH NADH assays, four targets; AID 774; IC50, µM (top dose mostly 10 µM); actives 0.02% (n = 65,000);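 active = single-dose screening hits from any of four coupled enzyme assays that gave an IC50 when retested across doses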;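 also: the DPM-DC format reads NADH fluorescence rather than 340 nm absorbance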
Spn MK inh: inhibitors of Streptococcus pneumoniae mevalonate kinase | purified MK, PK/LDH-coupled NADH absorbance 340 nm | actives 0.48% (n = 65,000) | AID 555 | inhibition, % at 10 µM;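 active = ranked among the strongest by inhibition in the single 10 µM screen, a fixed top-ranked set picked for dose follow-up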
Abs 340nm: absorbance at 340 nm | fold change at 10 µM | compound absorbance at 340 nm, fold over control | 65,000 tested, under 10 active;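 active = at 10 µM dose, initial 340 nm absorbance at least 2 fold that of control wells; inactive = change under 2 fold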;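 also: initial absorbance extrapolated from kinetic A340 decline of NADH oxidation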
Fluor 339 460: intrinsic fluorescence of library compounds, ex339/em460 – biochemical, MLSMR library, data from DPM-DC assay, artefact control, profiling panel. fluorescence fold increase at 10 µM. AID 709. compound autofluorescence, ex339/em460 nm, NADH buffer; hits give high values; 1 = no-compound wells, NADH background. actives 5.5% (n = 65,000);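 active = at 10 µM, mean starting fluorescence two-fold or more over control wells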;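 also: signal is the first read of a kinetic run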
Spn PMK inh: S. pneumoniae PMK inhibition; AID 539; purified PMK, PK/LDH-coupled NADH absorbance 340 nm; actives 0.49% (n = 65,000); inhibition, % at 10 µM;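 active = top-ranked compounds by inhibition in the single 10 µM screen, taking a fixed number of the strongest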
Numbers stand for hits.

`Cc1cc2oc(=O)c3c(c2cc1OCc1nn[nH]n1)CCCC3` gave NADH coupling inactive, Spn MK inh inactive, Abs 340nm inactive, Fluor 339 460 3.3 and Spn PMK inh inactive.
O=C(Nc1nc2nc(-c3ccccc3)cc(-c3ccccc3)n2n1)c1ccco1 was read as NADH coupling inactive, Spn MK inh inactive, Abs 340nm inactive, Fluor 339 460 4 and Spn PMK inh inactive.
CC(=O)Nc1nc2ccccc2n1CCN1CCOCC1 was read as DPM-DC inhibit inactive, NADH coupling inactive, Spn MK inh inactive, Abs 340nm inactive, Fluor 339 460 inactive and Spn PMK inh inactive.
CCN1CCCC1CN(Cc1cc2cc(C)cc(C)c2[nH]c1=O)C(=O)Nc1ccccc1OC (configuration not stated) was read as DPM-DC inhibit inactive, NADH coupling inactive, Spn MK inh inactive, Abs 340nm inactive, Fluor 339 460 inactive and Spn PMK inh inactive.
COc1ccc(CNC2=CC(=O)CC(C)(C)C2)cc1 was read as DPM-DC inhibit inactive, NADH coupling inactive, Spn MK inh inactive, Abs 340nm inactive, Fluor 339 460 inactive and Spn PMK inh inactive.
Screening Cc1cccn2c(=O)c3cc(C(=O)NC4CCCCC4)c(=N)n(CCN4CCOCC4)c3nc12 returned DPM-DC inhibit inactive, NADH coupling inactive, Spn MK inh inactive, Abs 340nm inactive, Fluor 339 460 inactive and Spn PMK inh inactive.
`O=c1c2cc(N3CCOCC3)ccc2[nH]c(=S)n1CCCN1CCCC1` gave DPM-DC inhibit inactive, NADH coupling inactive, Spn MK inh inactive, Abs 340nm inactive, Fluor 339 460 inactive and Spn PMK inh inactive.
CC(=O)Nc1nc2ccc(-c3nc4ccccc4o3)cc2s1 was read as NADH coupling inactive, Spn MK inh inactive, Abs 340nm inactive, Fluor 339 460 2.2 and Spn PMK inh inactive.
`COc1cc(NC(=O)c2ccc3c(c2)OCO3)c2ncccc2c1` gave DPM-DC inhibit active, NADH coupling inactive, Spn MK inh inactive, Abs 340nm inactive, Fluor 339 460 2.98 and Spn PMK inh inactive.
Screening COc1nc(OCCNC(=O)Nc2ccccc2)nc(N(C)C)n1 returned DPM-DC inhibit inactive, NADH coupling inactive, Spn MK inh inactive, Abs 340nm inactive, Fluor 339 460 inactive and Spn PMK inh inactive.
`Cc1ccc(S(=O)(=O)c2cc3c(=O)n4cccc(C)c4nc3n(Cc3ccco3)c2=N)cc1C` gave DPM-DC inhibit inactive, NADH coupling inactive, Spn MK inh inactive, Abs 340nm inactive, Fluor 339 460 2.28 and Spn PMK inh inactive.
`Cc1cc(N2CCN(C(=O)c3ccco3)CC2)n2nc(C)c(-c3ccccc3)c2n1` gave DPM-DC inhibit inactive, NADH coupling inactive, Spn MK inh inactive, Abs 340nm inactive, Fluor 339 460 inactive and Spn PMK inh inactive.
For CC#CCCCC(=O)Nc1cccc(C(=O)O)c1 the results were DPM-DC inhibit inactive, NADH coupling inactive, Spn MK inh inactive, Abs 340nm inactive, Fluor 339 460 inactive and Spn PMK inh inactive.
`O=C(c1noc2c1CCCCC2)N1CCOCC1` gave DPM-DC inhibit inactive, NADH coupling inactive, Spn MK inh inactive, Abs 340nm inactive, Fluor 339 460 inactive and Spn PMK inh inactive.
Screening CCN(CC)CCNc1ncnc2c1[nH]c1ccc(OC)cc12 returned NADH coupling inactive, Spn MK inh inactive, Abs 340nm inactive, Fluor 339 460 2.4 and Spn PMK inh inactive.
CC1CN(C(=O)Nc2ccc3snnc3c2)c2ccccc21 (configuration not stated) was read as DPM-DC inhibit inactive, NADH coupling inactive, Spn MK inh inactive, Abs 340nm inactive, Fluor 339 460 inactive and Spn PMK inh inactive.
For Brc1ccc(-c2nnc3n2-c2ccccc2CC3)cc1 the results were DPM-DC inhibit inactive, NADH coupling inactive, Spn MK inh inactive, Abs 340nm inactive, Fluor 339 460 inactive and Spn PMK inh inactive.
For Cc1ccc(-c2nc3ccccc3[nH]2)s1 the results were NADH coupling inactive, Spn MK inh inactive, Abs 340nm inactive, Fluor 339 460 2.5 and Spn PMK inh inactive.
`O=C(O)Cn1c(P(=O)(O)c2ccccc2)nc2ccccc21` gave DPM-DC inhibit inactive, NADH coupling inactive, Spn MK inh inactive, Abs 340nm inactive, Fluor 339 460 inactive and Spn PMK inh inactive.
For CCOc1ccc(-c2cc(C(=O)O)c3ccccc3n2)c(OCC)c1 the results were DPM-DC inhibit inactive, NADH coupling inactive, Spn MK inh inactive, Abs 340nm inactive, Fluor 339 460 inactive and Spn PMK inh inactive.
For O=C(OC(C(=O)NCc1ccc2c(c1)OCO2)c1ccc(Cl)cc1)c1ccco1 (configuration not stated) the results were DPM-DC inhibit inactive, NADH coupling inactive, Spn MK inh inactive, Abs 340nm inactive, Fluor 339 460 inactive and Spn PMK inh inactive.
CCN(CC)C(=O)c1cc2c(=O)n3ccccc3nc2s1 was read as NADH coupling inactive, Spn MK inh inactive, Abs 340nm inactive, Fluor 339 460 2.1 and Spn PMK inh inactive.
For CCOc1ccc2[nH]c(C)c(CN3CCCCC3)c(=O)c2c1 the results were DPM-DC inhibit inactive, NADH coupling inactive, Spn MK inh inactive, Abs 340nm inactive, Fluor 339 460 3 and Spn PMK inh inactive.
Screening COc1ccc(-c2ccc(-c3noc(C(C)C)n3)c(OC)n2)cc1 returned NADH coupling inactive, Spn MK inh inactive, Abs 340nm inactive, Fluor 339 460 3.99 and Spn PMK inh inactive.
For CCCCc1c(O)nc(SCCN(C)C)n(-c2ccccc2)c1=O the results were DPM-DC inhibit inactive, NADH coupling inactive, Spn MK inh inactive, Abs 340nm inactive, Fluor 339 460 inactive and Spn PMK inh inactive.
CCCCCn1c(N)c(C#N)c2nc3ccccc3nc21 was read as NADH coupling inactive, Spn MK inh inactive, Abs 340nm inactive, Fluor 339 460 5 and Spn PMK inh inactive.
For Nc1ccc(-c2nc3ccc(-c4nc5ccccc5o4)cc3[nH]2)cc1 the results were NADH coupling inactive, Spn MK inh inactive, Abs 340nm inactive, Fluor 339 460 3.7 and Spn PMK inh inactive.
Screening CCOc1ccccc1Oc1c(C)oc2c(CN3CCN(CCO)CC3)c(O)ccc2c1=O returned NADH coupling inactive, Spn MK inh inactive, Abs 340nm inactive, Fluor 339 460 3.91 and Spn PMK inh inactive.
Screening CCCCOC(=O)CSC1=C(C#N)C(c2ccccc2OC)C(C#N)C(=O)N1 (configuration not stated) returned DPM-DC inhibit inactive, NADH coupling inactive, Spn MK inh 78, Abs 340nm inactive, Fluor 339 460 inactive and Spn PMK inh inactive.
Nc1c(C(=O)OCC2CCCO2)c2nc3ccccc3nc2n1C1CCCC1 (configuration not stated) was read as NADH coupling inactive, Spn MK inh inactive, Abs 340nm inactive, Fluor 339 460 3.84 and Spn PMK inh inactive.
